Structures are written as SMILES. Compounds without any hit were thinned out: in the full panel of roughly 83,000, 20% have a hit.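 Single-concentration screen, 48 h exposure, 96-well plates. Endpoint: percent growth. Below 10 = active.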 Unmarked numbers belong to inactive results. Calls of active or inactive are those of the source.

Test systems include DU-145 prostate; K-562 leukemia; MALME-3M melanoma; MDA-MB-231 breast; RXF 393 renal; SF-268 CNS; SF-295 CNS; SF-539 CNS; UACC-257 melanoma; M14 melanoma; HCT-15 colon; HT29 colon; SNB-75 CNS; SNB-19 CNS; U251 CNS; PC-3 prostate; SK-MEL-5 melanoma; UACC-62 melanoma; LOX IMVI melanoma; SK-MEL-28 melanoma.
Holding throughout (assay): NCI-60 one-dose screen, 48 h (100 = growth as untreated, 0 = no growth, -100 = all killed)
Common to all, as to details: 10 µM unless noted

Regarding `O=C(c1ccccc1)N1N=C(c2ccccc2)CC1c1nnc2n(Cc3ccccc3)c(=O)c3c4c(sc3n12)CCCC4` (stereo not given), the growth in the test on DU-145 prostate is 116%; in the test with K-562 leukemia it was 116%; in the test with MALME-3M melanoma, 85.2%; with MDA-MB-231 breast, 111%; with RXF 393 renal, 104%; in the test on SF-268 CNS, 99.3%. In addition, the growth with SF-295 CNS is 138%; in the test on SF-539 CNS, 92.1%; with UACC-257 melanoma, 112%; in the test with M14 melanoma it was 111%; with HCT-15 colon, 102%; in the test on HT29 colon it was 101%. Moreover, the growth with SNB-75 CNS was 108%; in the test with SNB-19 CNS, 101%; in the test on U251 CNS, 98.3%; with PC-3 prostate, 97.9%; with SK-MEL-5 melanoma, 109%; in the test on UACC-62 melanoma, 112%. Also, the growth was 91.8% in the test with LOX IMVI melanoma and 106% with SK-MEL-28 melanoma.
In the case of `O=C1/C(=C/c2ccccc2)CCc2nc3ccccc3c(/C=C/c3ccc(Cl)cc3)c21`, the growth in the test on DU-145 prostate was 98.1%; in the test with K-562 leukemia it was 82%; with MALME-3M melanoma, 105%; in the test on MDA-MB-231 breast it was 86.6%; in the test with RXF 393 renal it was 96.3%; in the test on SF-268 CNS, 87.5%. Also, the growth was 96.3% with SF-295 CNS; 99.3% with SF-539 CNS; 82.8% in the test on UACC-257 melanoma; 86.6% with M14 melanoma; 69.4% in the test with HCT-15 colon; 81.3% in the test on HT29 colon. Moreover, the growth in the test on SNB-75 CNS was 76.5%; in the test on SNB-19 CNS it was 96.3%; in the test with U251 CNS, 93.2%; in the test with PC-3 prostate, 79.6%; with SK-MEL-5 melanoma, 89.8%; in the test on UACC-62 melanoma it was 73%. Also, the growth was 84.7% with LOX IMVI melanoma and 91.8% in the test on SK-MEL-28 melanoma.
Regarding `CCN1C(=O)N(CC)C2Nn3c(s/c(=C\c4ccc(Cl)cc4Cl)c3=O)=NC21` (stereo not given), the growth is 24.2% in the test with DU-145 prostate; 11.4% with K-562 leukemia; 75.6% with MALME-3M melanoma; 27.3% with MDA-MB-231 breast; 43% in the test with RXF 393 renal; 64.6% in the test with SF-268 CNS. Moreover, the growth was 26.5% in the test with SF-295 CNS; 13.1% with SF-539 CNS; 83.9% in the test on UACC-257 melanoma; 26% with M14 melanoma; 22.4% in the test with HCT-15 colon; 79.3% in the test with HT29 colon. In addition, the growth with SNB-75 CNS is 42.6%; with SNB-19 CNS, 48.6%; with U251 CNS, 26.3%; in the test with PC-3 prostate it was 33.6%; in the test on SK-MEL-5 melanoma it was 24.5%; with UACC-62 melanoma it was 41.1%. For the same compound, the growth in the test with LOX IMVI melanoma was 42.9%; in the test with SK-MEL-28 melanoma it was 45.2%.
For `O=c1cc(-c2ccc(Cl)cc2)[nH]c2ccccc12`, the growth was 97.4% in the test on DU-145 prostate; 33% with K-562 leukemia; 84.7% in the test with MALME-3M melanoma; 81.6% in the test with MDA-MB-231 breast; 76.4% in the test on RXF 393 renal; 86.1% in the test on SF-268 CNS. Also, the growth in the test on SF-295 CNS is 84.1%; in the test with SF-539 CNS, 94.5%; in the test on UACC-257 melanoma it was 73.3%; with M14 melanoma, 71.8%; with HCT-15 colon it was 59.1%; in the test with HT29 colon, 86.3%. The growth was 85.3% in the test on SNB-75 CNS; 91.5% with SNB-19 CNS; 80% in the test on U251 CNS; 75.7% in the test with PC-3 prostate; 59.1% in the test on SK-MEL-5 melanoma; 67.8% in the test with UACC-62 melanoma. For the same compound, the growth in the test with LOX IMVI melanoma was 71.4%; with SK-MEL-28 melanoma, 78.1%.
Take `COc1ccc(NC(=O)CSc2nnc(-c3cc(-c4ccccc4)nc4ccccc34)n2-c2ccccc2)cc1`: the growth was 99.7% with DU-145 prostate; 84.8% in the test on K-562 leukemia; 88.7% in the test with MALME-3M melanoma; 89.3% in the test with MDA-MB-231 breast; 99% in the test on RXF 393 renal; 90.8% in the test on SF-268 CNS. For the same compound, the growth with SF-295 CNS is 97.4%; in the test with SF-539 CNS, 100%; with UACC-257 melanoma, 99.2%; in the test with M14 melanoma, 98.1%; in the test on HCT-15 colon, 95.4%; in the test on HT29 colon, 106%. For the same compound, the growth is 79.3% in the test on SNB-75 CNS; 93.5% with SNB-19 CNS; 100% in the test with U251 CNS; 73.2% in the test on PC-3 prostate; 90.8% in the test on SK-MEL-5 melanoma; 73.8% in the test with UACC-62 melanoma. Further, the results for the growth in the test with LOX IMVI melanoma and with SK-MEL-28 melanoma were 97.3% and 95.7%, respectively.
Take `O=C1N=c2cc3c(cc2=C/C1=C/c1sc(=S)n(CCc2ccc(O)cc2)c1O)OCCO3`: the growth in the test on DU-145 prostate is 80.6%; in the test on K-562 leukemia it was 6.11% (active); with MALME-3M melanoma, 36.7%; in the test with MDA-MB-231 breast, 24.8%; in the test on RXF 393 renal it was 92.9%; in the test on SF-268 CNS, 91.7%. Moreover, the growth in the test with SF-295 CNS is 101%; in the test on SF-539 CNS it was 95.8%; in the test on UACC-257 melanoma it was 90.3%; with M14 melanoma, 27.8%; in the test with HCT-15 colon it was 9.98% (active); in the test on HT29 colon, 21.2%. The growth with SNB-75 CNS was 61.4%; in the test with SNB-19 CNS, 22.9%; in the test with U251 CNS it was 17.8%; with PC-3 prostate it was 41.4%; in the test on SK-MEL-5 melanoma it was 83.3%; in the test on UACC-62 melanoma, 20.7%. Also, the growth in the test on LOX IMVI melanoma was 3.28% (active); in the test with SK-MEL-28 melanoma it was 38.7%.
As to `Clc1cccc(Cl)c1/C=C/c1cc(/C=C/c2c(Cl)cccc2Cl)[nH]n1`, the growth with DU-145 prostate was 17%; in the test on K-562 leukemia, 12%; in the test on MALME-3M melanoma it was 60.1%; in the test with MDA-MB-231 breast it was 13.1%; with RXF 393 renal, 6.46% (active); in the test on SF-268 CNS, 53.2%. The growth in the test with SF-295 CNS is 20.9%; with SF-539 CNS it was -43.7% (active); with UACC-257 melanoma it was 58.6%; in the test on M14 melanoma, 5.51% (active); with HCT-15 colon it was 27.7%; with HT29 colon, 10.7%. The growth in the test with SNB-75 CNS is 11%; in the test with SNB-19 CNS, 25.9%; in the test on U251 CNS, 20.3%; in the test on PC-3 prostate, 30.8%; in the test on SK-MEL-5 melanoma, 22.9%; in the test on UACC-62 melanoma it was 38.8%. In addition, the growth with LOX IMVI melanoma was 46.3%; in the test on SK-MEL-28 melanoma, 46.2%.

The values are drawn from PubChem BioAssay (NCI).
